# HCV inhibitor = blocks hepatitis C virus; actives 3.4% (n = 340,000); Huh7.5.1 HCVcc-Cre infection, luciferase reporter, 44 h; AID 651820; Potency, µM (highest dose often 41.8 µM), actives largely listed as inhibitors; active = well fitted inhibition curve with a large enough effect; inconclusive = small, poorly fitted or top-dose-only effect, or another doubt; inactive = no such curve, though single readings can be large or run the other way
#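 Luciferase read-out (15 sec integration) after a 15 min room-temperature substrate step quantifies HCVcc-Cre infection. Cells, 1,000 per well, had compound added 4 h post-plating, then virus at ~0.5 moi, and were cultured 44 h.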
# Vaccinia mCherry = inhibitors of vaccinia virus infection (mCherry reporter signal) | actives 0.63% (n = 310,000) | AID 720579 | Potency, µM (series often up to 36.5 µM), actives largely listed as inhibitors | Vaccinia virus mCherry reporter infection, fluorescence; calls by dose curve; tested in A549 cells; note: nearly all actives have a fitted effect of over 35% in size
# FMDV inh = blocks foot and mouth disease virus | FMDV antiviral cell-based qHTS | Potency, µM (titrated, usually from 57.9 µM), most hits filed as inhibitors | actives 1.2% (n = 410,000) | AID 1159524; calls by dose curve; tested in HEK293T cells; note: read-out not given here; nearly all actives have a fitted effect of over 45% in size
# Vaccinia Venus = inhibitors of vaccinia virus (Venus reporter) | actives 0.46% (n = 330,000) | Potency, µM (doses to about 36.5 µM), usual class: inhibitors | AID 720580 | Vaccinia virus Venus reporter expression, fluorescence; calls by dose curve; tested in A549 cells; note: nearly all actives have a fitted effect of over 30% in size
# HCMV inh = inhibitors of human cytomegalovirus. activity change, negative = inhibition, % at 57.5 µM. actives 4.5% (n = 410,000). HFF cells, HCMV-luciferase reporter, 72 h; stronger effect = lower value. AID 1259415; in the data active = activity change below about -60%; inconclusive = no clear call, values can overlap the other calls; inactive = above about -39%
#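 Screen run at 2 compound doses on HFFs infected with reporter HCMV, MOI 1 PFU/cell. Luciferase activity from cell lysates at 72 h post infection gave inhibition relative to buffer-only and Salinomycin wells.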
# A number is an active result; n = inactive; u = inconclusive; x = no result shown; ! = repeats disagree; [ ] = another dose, or the depositor's remark. An excerpt weighted towards active compounds, which were near 7.3% of everything screened.
SMILES,HCV inhibitor,Vaccinia mCherry,FMDV inh,Vaccinia Venus,HCMV inh
COc1cc(OC)c(OC)cc1CN1CCOc2ccc(CN3CCN(C(C)=O)CC3)cc2C1,x,n,n,n,x
CC1=C(C)/C(=N\OS(=O)(=O)c2ccc(C)cc2)C=CC1=O,u,n,20µM,n,-86
Cc1cc(C(=O)N/N=C/c2cccnc2)c(C)o1,n,x,n,n,-99
CCN(CC)S(=O)(=O)c1cc(NC(=O)Cn2cnc3ccccc3c2=O)ccc1C,11µM,x,n,x,n
CCOC(=O)N1CCN(C(=O)c2ccc(CS(=O)(=O)c3ccccc3OC)o2)CC1,n,x,n,x,n
CC(C)(C)/C(O)=C(/C#N)c1nc2ccccc2[nH]1,u,x,u,x,n
CCCNC(=O)C1(C)CCCN(C(=O)c2cc(C)nn2C(C)(C)C)C1 (centres undefined),x,n,n,n,n
Clc1ccc(CN(Cc2ccccc2)C(c2cccs2)c2nnnn2C2CCCC2)cc1 (centres undefined),n,n,n,n,n
COc1ccc2ccccc2c1/C=N\NC(=O)c1ccc(C)s1,10µM,n,n,n,u
Cc1noc(C)c1S(=O)(=O)N1CCC(C(=O)N2CCN(c3ccccc3Cl)CC2)CC1,n,n,n,n,n
CN(Cc1ccc2ccccc2c1)C(=O)c1ccc(C(F)(F)F)cc1,n,n,n,n,-62
Cc1csc(NC(=O)CSc2nnc(-c3ccc(S(=O)(=O)N4CCCC4)cc3)o2)n1,n,3.2µM,n,4.5µM,n
CC1(C(=O)NCCc2ccccc2)Cc2c(-c3ccccc3)ccnc2O1 (centres undefined),x,n,n,n,n
O=C(O)CCN1C(=O)/C(=C/c2cn(-c3ccccc3)nc2-c2cccs2)SC1=S,n,n,n,n,-61.2
CCOC(=O)N1CCC(N2C(=O)c3ccc(C(=O)Nc4ccc(OC)cc4)cc3C2=O)CC1,n,n,n,n,n
CC(C)(C)c1ccc(-n2ncc3c2CCCC3NC(=O)CCN2CCCO2)cc1 (centres undefined),13µM,x,n,x,u
CCOC(=O)c1c(C)[n+](-c2ccc(C)cc2)c(CC)c2cc(OC)c(OC)cc12,u,x,n,x,-81.3
O=C(NCc1cccc(F)c1)Nc1nnc([C@H]2C[C@H](O)[C@@H](CO)O2)s1,x,n,n,n,n
Cc1cc(C)cc(NC(=O)CSc2nc(=O)[nH]c3c2CCC3)c1,x,n[7.34 µM],n,n[7.34 µM],n
Cc1ccc(C)c(CN2C(=O)c3ccccc3S(=O)(=O)c3ccc(C(=O)N4CCN(C)CC4)cc32)c1,u,n,n,n,n
CCc1ccc2[nH]c3nc(N/N=C/c4ccc(O)cc4O)nnc3c2c1,u,1.8µM,n,n,-76
Cc1ccc(CNC(=O)CSCc2nc(-c3ccc(Cl)cc3)oc2C)cc1,x,n,n,n,n
CC(C)[C@@H]1CC[C@@H](C)C[C@H]1OC(=O)C[n+]1cc(-c2ccc(Cl)cc2)n2c1CCCCC2,n,n,u,n,-97
Cc1ccc(Oc2nc3c(c(=O)n(Cc4ccccc4F)c(=O)n3C)n2C)cc1,n,x,20µM,x,n
COc1ccc(Cl)cc1NCCC(O)c1ccc(F)cc1 (centres undefined),7.08µM,x,n,x,n
SMILES,HCV inhibitor,Vaccinia mCherry,FMDV inh,Vaccinia Venus,HCMV inh
COC(=O)c1ccc(CN2CCOc3ccc(CN4CCC(O)(c5cccnc5)CC4)cc3C2)cc1,x,n,17.8µM,n,x
Cc1cc([N+](=O)[O-])ccc1-c1ccc(/C=N/NC(=O)c2ccc(Br)o2)o1,u,x,u,x,-89.5
CC(=O)c1cn(C(=O)c2ccc(Cl)cc2)c2ccccc12,n,n,n,n,-67
O=C(NCc1nnc2n1CCN(Cc1ccc(C(F)(F)F)cc1)CC2)c1ccccn1,x,n,n,n,x
CN(C)S(=O)(=O)c1ccc(C(=O)NCCSc2c(-c3ccccc3)[nH]c3ccccc23)cc1,x,u,u,u,-71.6
CC(C)C[C@H]1CNC(=S)N1C[C@H]1CCCN1C[C@H](CC(C)C)N1C[C@H](Cc2ccc(O)cc2)N(CCc2ccccc2)C1=S,x,n,u,n,-95
O=C1NCCc2onc(-c3ccc(Br)cc3)c21,x,n,n,n,n
COc1ccc(NC(=O)N2CCCC3(CCN(S(=O)(=O)c4ccccc4)CC3)C2)cc1,x,x,n,x,x
Cc1cc2cc(C#N)c(NCCNC(=S)NCCCN3CCOCC3)nc2cc1C,u,n,n,n,n
